Consider 9 molecules from PubChem BioAssay (NCATS).

Where “and” joins values, the source holds several entries; their conditions need not be identical. Identical values can stand only once. Results filed as inconclusive are left out. Calls of active or inactive are those of the source. Unless noted, calls come from the whole dose curve; as a rule, active = well fitted curve in the direction sought with a large enough effect; inconclusive = small, poorly fitted or top-dose-only effect, or another doubt; inactive = no such curve, though single readings can be large; an effect the other way counts as inactive or inconclusive.

Test [1] has as its target Cytochrome P450 3A4 (Homo sapiens) (UniProt P08684). In words: qHTS Assay for Inhibitors and Substrates of Cytochrome P450 3A4 (AID 884). Note: series mostly up to about 57 µM; % is set by controls: 0 for no effect and ±100 for the full control effect; nearly all actives have a fitted effect of over 50% in size. The method in brief:
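20 nM human CYP3A4 with 25 uM Luciferin-PPXE (at KM) in 200 mM KPO4, preincubated 10 min with compound; NADPH regeneration started a 60 min RT reaction. Luciferin detected by luminescence, normalized to 57 uM ketoconazole as full inhibition.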

Test [2] can be described thus: Cell Viability - LYMP2-004 (AID 966).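 Note: plate controls were DMSO only for no effect and tetraoctylammonium bromide control for full effect; nearly all actives have a fitted effect of over 65% in size.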 The method in brief:
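Lymphoblastoid LYMP2-004 cells, 2500 per well, were preincubated for 5 hr and then treated with compound for 24 h at 37 C in complete medium. Viability was read as cellular ATP by CellTiter-Glo luminescence, and AC50 values were taken from Hill fits to concentration-response data.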

A short description of test [3]: Cell Viability - LYMP2-009 (AID 968).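 Note: series mostly up to about 92 µM; 0% = DMSO alone and the full-kill end = tetraoctylammonium bromide at 92 µM; nearly all actives have a fitted effect of over 55% in size.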
Test [4] is described as follows: Cell Viability - LYMP2-016 (AID 984).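 Note: cells exposed to compound for 24 hours at 37 °C; % is set by controls: 0 for no effect and ±100 for the full control effect; nearly all actives have a fitted effect of over 55% in size.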 Put shortly:
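Acute toxicity in a Coriell human lymphoblastoid line is scored as loss of intracellular ATP over 24 h of treatment in complete medium. CellTiter-Glo signal is fitted across concentrations with the Hill equation to give AC50.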

A short description of test [5]: Cell Viability - LYMP2-020 (AID 986).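 Note: series mostly up to about 92 µM; plate controls were DMSO only for no effect and tetraoctylammonium bromide at 92 µM for full effect; nearly all actives have a fitted effect of over 55% in size.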 The method in brief:
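Human lymphoblastoid LYMP2-020 cells (2500/well) preincubated 5 h at 37 C, then treated 24 h at 37 C. Viability measured as intracellular ATP by CellTiter-Glo luminescence after 30 min at room temperature; AC50 from Hill fits.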

Test [6] concerns the target Estrogen receptor (Homo sapiens) (UniProt P03372). In words: qHTS assay for small molecule antagonists of estrogen receptor alpha signaling (AID 588513; active = well fitted curve in the direction sought with a large enough effect in the signal ratio, with a control signal flat, not every such curve was filed as active; the % refers to the signal ratio; note: % is set by controls: 0 for no effect and ±100 for the full control effect). The method in brief: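 Cells were plated at 5000/well and incubated 4 h at 37 C. Compounds were added as 1:2 dilution series, duplicates. 17-beta-estradiol (0.5nM final) was added for 18 h before CCF4 detection.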
For orientation: Quantitative high-throughput screening tests each substance at several concentrations.

Test [7] has as its target Bile acid receptor (Homo sapiens) (UniProt Q96RI1). The test is described as follows: qHTS assay for small molecule antagonists of farnesoid X receptor signaling (AID 588526; calls by dose curve; note: % is set by controls: 0 for no effect and ±100 for the full control effect). The method in brief:
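Antagonist mode: titrated compounds tested against chenodeoxycholic acid stimulation (normalized to 50 uM CDCA and DMSO) in GeneBLAzer HEK293T cells for 16 h. Beta-lactamase read by CCF4 fluorescence; IC50 from Hill fits.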

For test [8] the target is unchanged. The test is described as follows: qHTS assay for small molecule agonists of farnesoid X receptor signaling (AID 588527; calls by dose curve;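 note: series mostly up to about 77 µM; 0% = vehicle basal and 100% = reference agonist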). The conditions noted are these: HEK293T FXR-UAS-bla, beta-lactamase ratio, 16 h; stronger effect = higher value. Put shortly: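 FXR-UAS-bla HEK293T, 10% dialyzed FBS; cpds up to 92 uM titration, 16 h 37 C; CCF4 dye 2 h RT; fluorescence. Normalized to chenodeoxycholic acid 100 uM (100%) and DMSO (0%); Hill fit gives EC50, efficacy.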

Test [9] concerns the target Glucocorticoid receptor (Homo sapiens) (UniProt P04150). The test is described as follows: qHTS assay for small molecule agonists of glucocorticoid receptor signaling (AID 588532; active = well fitted curve in the direction sought with a large enough effect in the signal ratio, with a control signal flat; the % refers to the signal ratio;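 note: 100% = dexamethasone at 0.1 µM and 0% = DMSO only wells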). Particulars: HeLa MMTV-bla, beta-lactamase ratio, agonist, 18 h; stronger effect = higher value; percent of dexamethasone control, DMSO zero. The method in brief:
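HeLa GRE-bla reporter cells; 18 h compound exposure at 37 C; 2 h CCF4 loading at room temperature; fluorescence at 460 and 530 nm; EC50 by Hill equation.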

Test [10] shares this target. The test is described as follows: qHTS assay for small molecule antagonists of glucocorticoid receptor signaling (AID 588533; active = well fitted inhibition curve with a large enough effect in the signal ratio, with a control signal flat, not every such curve was filed as active; the % refers to the signal ratio; note: % is set by controls: 0 for no effect and ±100 for the full control effect). The method in brief: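 Antagonist-mode qHTS: compound titrations added to GRE-bla HeLa cells, then dexamethasone 2 nM final; 18 h, 37 C. CCF4 FRET fluorescence normalized to dexamethasone and DMSO; IC50 from Hill fit.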
For test [11], the target named is Vitamin D3 receptor (Homo sapiens) (UniProt P11473). In words: qHTS assay for small molecule antagonists of vitamin D receptor signaling (AID 588541; calls by dose curve;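 note: receptor activated by calcitriol during compound treatment; series mostly up to about 77 µM; % is set by controls: 0 for no effect and ±100 for the full control effect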). Put shortly: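 VDR-UAS-bla HEK293T cells in 2% charcoal-stripped FBS were stimulated with 1-alpha,25-dihydroxyvitamin D3 (3 nM final) plus compound for 16 h at 37 C. The beta-lactamase CCF4 readout was normalized to 50 nM agonist and DMSO, and Hill fits gave IC50.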
Vitamin D3 receptor (Homo sapiens), sequence (P11473 whole entry, looked up): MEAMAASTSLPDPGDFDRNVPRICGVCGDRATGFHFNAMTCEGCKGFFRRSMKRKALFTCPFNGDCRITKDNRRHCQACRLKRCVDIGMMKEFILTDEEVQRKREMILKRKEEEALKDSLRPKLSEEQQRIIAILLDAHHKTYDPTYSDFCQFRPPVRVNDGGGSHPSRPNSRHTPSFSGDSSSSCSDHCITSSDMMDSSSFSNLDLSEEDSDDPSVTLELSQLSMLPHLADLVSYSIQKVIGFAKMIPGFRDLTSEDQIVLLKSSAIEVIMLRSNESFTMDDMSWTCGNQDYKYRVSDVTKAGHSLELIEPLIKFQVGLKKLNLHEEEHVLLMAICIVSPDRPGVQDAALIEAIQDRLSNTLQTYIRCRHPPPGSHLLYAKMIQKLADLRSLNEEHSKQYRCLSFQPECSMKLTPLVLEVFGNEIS

The target is the same in test [12]. The test is described as follows: qHTS assay for small molecule agonists of vitamin D receptor signaling (AID 588543; calls by dose curve;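 note: 0% = DMSO basal and 100% = reference agonist control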). The method in brief:
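qHTS in agonist mode: compound titrations stimulate a VDR-driven β-lactamase reporter in HEK293T cells over 16 h at 37 °C. Response normalized to 50 nM 1α,25-dihydroxyvitamin D3 = 100%, DMSO = 0%; Hill fitting gives EC50 and maximal response.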

For test [13], the target named is Thyroid hormone receptor beta (Homo sapiens) (UniProt P10828). In words: qHTS assay for small molecule agonists of thyroid hormone receptor beta signaling (AID 588545; calls by dose curve;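 note: 0% = DMSO only and 100% = 10 nM T3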). The method in brief: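 Compounds were tested as agonists in TR-UAS-bla-GripTite HEK 293 cells. After 18 hrs at 37 C, CCF4 substrate was added and fluorescence read after 2 hrs at room temperature.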
Thyroid hormone receptor beta (Homo sapiens), sequence (P10828 whole entry, looked up): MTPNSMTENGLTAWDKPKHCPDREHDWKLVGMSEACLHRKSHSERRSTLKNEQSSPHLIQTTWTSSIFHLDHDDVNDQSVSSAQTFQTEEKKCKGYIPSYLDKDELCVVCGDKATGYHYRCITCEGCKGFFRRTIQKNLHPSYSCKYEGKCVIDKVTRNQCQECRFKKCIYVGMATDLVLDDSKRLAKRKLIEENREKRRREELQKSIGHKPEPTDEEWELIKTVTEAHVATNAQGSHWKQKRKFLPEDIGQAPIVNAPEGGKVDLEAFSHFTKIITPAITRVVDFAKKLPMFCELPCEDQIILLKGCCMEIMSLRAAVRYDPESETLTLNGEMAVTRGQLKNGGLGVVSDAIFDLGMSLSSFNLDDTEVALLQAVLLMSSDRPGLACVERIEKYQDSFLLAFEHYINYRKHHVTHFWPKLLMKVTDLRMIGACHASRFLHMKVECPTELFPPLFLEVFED

Test [14] has the same target. The test is described as follows: qHTS assay for small molecule antagonists of thyroid hormone receptor beta signaling (AID 588547; active = well fitted inhibition curve with a large enough effect in the signal ratio, with a control signal flat, not every such curve was filed as active; the % refers to the signal ratio). The conditions noted are these: TR-UAS-bla HEK293, beta-lactamase ratio, antagonist mode, 18 h. The method in brief:
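TR-UAS-bla GripTite HEK293 cells in 2% charcoal/dextran FBS medium; compounds 0.59 nM to 92 uM with T3 at 0.4nM final, 18 h at 37 C. Beta-lactamase read by CCF4 fluorescence (460/530 nm); Hill fits gave IC50 and efficacy.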

The nature of test [15]: qHTS assay for small molecule antagonists of the retinoid-related orphan receptor gamma (ROR-gamma) signaling pathway - cell viability counter screen (AID 720652; active = well fitted curve in the direction sought with a large enough effect in the repeat runs; an effect the other way counts as inactive or inconclusive). Put shortly: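 CHO cells carrying TET-inducible ROR and RORE-luciferase reporter, plated 5 hr, then dosed with compound plus doxycycline. After 16 hr at 37 C, viability read as intracellular ATP by CellTiter-Glo luminescence.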

Test [16] concerns the target Nuclear receptor subfamily 1 group I member 2 (Rattus norvegicus) (UniProt Q9R1A7). The test is described as follows: qHTS assay for small molecule activators of the rat pregnane X receptor (rPXR) signaling pathway (AID 651751; call rule not given here; note: 0% is about no effect). Particulars: rPXR reporter cells, luciferase (One-Glo), 24 h.
Test [17] in a line: qHTS assay for small molecule activators of the human pregnane X receptor (PXR) signaling pathway (AID 720659; call rule not given here; note: 0% is about no effect).
A short description of test [18]: Cell Viability - LYMP2-012 (AID 982).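 Note: cellular ATP by luciferase luminescence where a drop means cytotoxicity; cells exposed to compound for one day before reading; 0% = DMSO only and full loss = 92 µM tetraoctylammonium bromide; nearly all actives have a fitted effect of over 55% in size.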
The nature of test [19]: qHTS assay for small molecule antagonists of peroxisome proliferator-activated receptor delta signaling (AID 588535; active = well fitted inhibition curve with a large enough effect in the signal ratio, with a control signal flat, not every such curve was filed as active; the % refers to the signal ratio;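 for max response: cells co-treated with a PPAR-delta agonist as stimulator during compound exposure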). The conditions noted are these: HEK293T PPARd-UAS-bla, beta-lactamase FRET ratio, 18 h; 460 nm channel. The method in brief:
(§1)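 Antagonist-mode beta-lactamase reporter (GeneBLAzer PPAR-delta-UAS-bla) in HEK293T cells, 2% charcoal/dextran FBS, 4000 cells/well. Compound titrations, 18 h at 37 C; CCF4 ratio read, IC50 and efficacy from Hill fits.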

The target in test [20] is Peroxisome proliferator-activated receptor delta (Homo sapiens) (UniProt Q03181). The test is described as above. Put shortly:
as §1

Cytochrome P450 3A4 (Homo sapiens), sequence (P08684 whole entry, looked up): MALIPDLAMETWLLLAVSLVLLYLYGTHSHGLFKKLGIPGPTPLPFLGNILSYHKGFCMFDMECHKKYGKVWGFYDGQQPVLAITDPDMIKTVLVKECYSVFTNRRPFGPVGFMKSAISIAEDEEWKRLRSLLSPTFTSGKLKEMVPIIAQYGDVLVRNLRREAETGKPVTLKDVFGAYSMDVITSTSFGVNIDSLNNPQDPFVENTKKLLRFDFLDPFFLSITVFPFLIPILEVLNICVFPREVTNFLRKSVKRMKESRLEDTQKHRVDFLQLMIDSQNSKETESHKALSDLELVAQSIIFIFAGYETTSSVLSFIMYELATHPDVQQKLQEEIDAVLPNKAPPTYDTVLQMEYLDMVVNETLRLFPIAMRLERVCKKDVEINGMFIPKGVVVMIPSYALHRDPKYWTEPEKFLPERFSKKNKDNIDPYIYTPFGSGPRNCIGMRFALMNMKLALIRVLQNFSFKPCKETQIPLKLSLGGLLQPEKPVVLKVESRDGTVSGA
Nuclear receptor subfamily 1 group I member 2 (Rattus norvegicus), sequence (Q9R1A7 whole entry, looked up): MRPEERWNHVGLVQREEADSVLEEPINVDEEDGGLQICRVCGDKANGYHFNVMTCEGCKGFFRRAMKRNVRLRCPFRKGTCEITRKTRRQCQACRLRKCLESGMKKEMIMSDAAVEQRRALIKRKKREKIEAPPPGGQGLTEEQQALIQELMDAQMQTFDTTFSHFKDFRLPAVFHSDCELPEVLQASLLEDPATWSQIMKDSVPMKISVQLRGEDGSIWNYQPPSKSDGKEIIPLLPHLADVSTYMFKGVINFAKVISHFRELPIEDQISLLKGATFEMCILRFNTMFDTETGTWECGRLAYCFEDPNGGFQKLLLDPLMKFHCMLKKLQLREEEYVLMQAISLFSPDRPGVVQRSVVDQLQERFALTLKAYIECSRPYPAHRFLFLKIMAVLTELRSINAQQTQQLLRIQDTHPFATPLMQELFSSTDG
Peroxisome proliferator-activated receptor delta (Homo sapiens), sequence (Q03181 whole entry, looked up): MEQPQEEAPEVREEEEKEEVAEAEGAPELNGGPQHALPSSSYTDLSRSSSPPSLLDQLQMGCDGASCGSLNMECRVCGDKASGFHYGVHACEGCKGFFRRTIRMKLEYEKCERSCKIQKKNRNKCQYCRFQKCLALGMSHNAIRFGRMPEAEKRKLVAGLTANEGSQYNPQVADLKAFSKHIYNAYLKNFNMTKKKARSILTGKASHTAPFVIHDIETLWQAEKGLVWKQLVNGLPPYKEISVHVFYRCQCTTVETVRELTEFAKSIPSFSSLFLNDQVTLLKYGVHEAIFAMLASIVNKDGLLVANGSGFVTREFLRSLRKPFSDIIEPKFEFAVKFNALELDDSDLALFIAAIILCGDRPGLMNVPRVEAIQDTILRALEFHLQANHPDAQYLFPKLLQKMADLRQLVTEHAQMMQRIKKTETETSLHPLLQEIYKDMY
Estrogen receptor (Homo sapiens), sequence (P03372 whole entry, looked up): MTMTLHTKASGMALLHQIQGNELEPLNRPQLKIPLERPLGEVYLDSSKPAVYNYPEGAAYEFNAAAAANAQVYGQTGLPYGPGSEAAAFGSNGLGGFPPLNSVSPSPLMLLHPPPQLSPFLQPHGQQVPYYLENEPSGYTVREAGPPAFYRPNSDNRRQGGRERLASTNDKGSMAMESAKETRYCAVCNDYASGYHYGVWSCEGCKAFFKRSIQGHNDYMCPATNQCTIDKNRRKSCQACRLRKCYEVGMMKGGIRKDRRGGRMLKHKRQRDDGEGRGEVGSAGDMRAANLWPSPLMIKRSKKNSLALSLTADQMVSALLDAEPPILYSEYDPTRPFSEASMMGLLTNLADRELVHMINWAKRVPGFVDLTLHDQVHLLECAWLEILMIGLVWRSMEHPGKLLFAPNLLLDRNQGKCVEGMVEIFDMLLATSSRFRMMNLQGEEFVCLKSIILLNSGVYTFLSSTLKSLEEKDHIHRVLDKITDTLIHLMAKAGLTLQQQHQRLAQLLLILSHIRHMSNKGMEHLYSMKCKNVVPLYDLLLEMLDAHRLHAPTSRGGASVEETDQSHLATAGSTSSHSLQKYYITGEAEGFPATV
Bile acid receptor (Homo sapiens), sequence (Q96RI1 whole entry, looked up): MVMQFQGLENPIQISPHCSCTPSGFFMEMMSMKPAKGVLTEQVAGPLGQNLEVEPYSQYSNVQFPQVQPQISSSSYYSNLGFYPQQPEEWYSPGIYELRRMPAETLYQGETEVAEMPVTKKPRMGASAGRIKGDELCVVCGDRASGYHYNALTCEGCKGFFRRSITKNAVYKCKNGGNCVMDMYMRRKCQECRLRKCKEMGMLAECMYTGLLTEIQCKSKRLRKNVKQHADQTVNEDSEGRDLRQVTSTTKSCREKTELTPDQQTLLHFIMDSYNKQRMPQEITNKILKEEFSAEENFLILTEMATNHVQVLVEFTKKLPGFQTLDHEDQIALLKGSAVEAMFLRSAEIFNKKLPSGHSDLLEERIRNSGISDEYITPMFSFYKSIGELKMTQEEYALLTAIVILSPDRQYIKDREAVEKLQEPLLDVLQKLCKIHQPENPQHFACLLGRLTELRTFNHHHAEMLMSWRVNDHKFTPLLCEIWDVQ
Glucocorticoid receptor (Homo sapiens), sequence (P04150 whole entry, looked up): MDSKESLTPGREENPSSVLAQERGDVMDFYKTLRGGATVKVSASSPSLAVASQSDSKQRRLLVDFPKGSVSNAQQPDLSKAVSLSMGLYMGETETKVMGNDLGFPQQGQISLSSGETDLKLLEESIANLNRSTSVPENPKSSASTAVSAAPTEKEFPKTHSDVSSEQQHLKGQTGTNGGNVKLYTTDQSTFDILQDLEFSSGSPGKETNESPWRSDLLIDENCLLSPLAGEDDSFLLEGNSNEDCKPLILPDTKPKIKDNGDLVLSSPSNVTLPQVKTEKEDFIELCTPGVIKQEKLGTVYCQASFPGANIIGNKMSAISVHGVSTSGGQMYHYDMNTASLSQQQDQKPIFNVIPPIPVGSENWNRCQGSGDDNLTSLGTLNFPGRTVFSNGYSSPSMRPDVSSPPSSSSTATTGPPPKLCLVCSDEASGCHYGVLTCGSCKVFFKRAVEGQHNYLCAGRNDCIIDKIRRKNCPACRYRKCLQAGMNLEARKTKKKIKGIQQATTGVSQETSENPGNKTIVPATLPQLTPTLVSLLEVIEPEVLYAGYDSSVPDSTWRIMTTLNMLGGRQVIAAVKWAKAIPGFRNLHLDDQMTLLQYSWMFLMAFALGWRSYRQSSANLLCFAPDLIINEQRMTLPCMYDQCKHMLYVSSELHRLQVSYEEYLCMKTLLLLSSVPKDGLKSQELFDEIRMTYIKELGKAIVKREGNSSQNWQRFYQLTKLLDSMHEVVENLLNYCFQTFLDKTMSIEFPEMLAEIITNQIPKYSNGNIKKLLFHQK

On to `O=[N+]([O-])c1ccc(Cl)c(Cl)c1`, for which the Potency result in test [1], in test [2], in test [3], in [4], in [5] and in test [6] was “inactive” in each case. In addition, the Potency entry in test [10] and in test [15] was “inactive” throughout. Also, the call in [7], in test [11], in [12], in test [13] and in test [17] was inactive. Moreover, the activation is 1.09% (inactive) in test [8] and 0.986% (inactive) in test [9]. Besides, in test [14], the activity change % (negative = inhibition) was -4.24% (inactive). Further, the max response in test [16] is 0.633% (inactive).
On to `Cc1ccc(O)c(C)c1`, for which the Potency entry in test [1], in test [2], in test [3], in test [18], in [4] and in test [5] was “inactive” each time. Further, the Potency entry in test [6], in test [10], in test [20] and in [15] was “inactive” in each case. In addition, the activation in test [9] was 12.9% (inactive) and 20.9% (inactive). Moreover, the max response in test [19] was -17.8% and 29.7%; in test [16] it was -2.91% (inactive) and 1.12% (inactive) and -5.05% (inactive). In [13], the call was inactive. Besides, the activity change % (negative = inhibition) in test [14] is 2.23% (inactive) and -13.2% (inactive) and -16.1% (inactive).
On to `CCOc1ccc(N)cc1`, for which the Potency entry in [1], in test [2], in test [3], in test [18], in [4] and in [5] was “inactive” each time. For the same molecule, the Potency result in test [6], in test [10] and in [15] was “inactive” throughout. For the same molecule, the call in [7], in [12], in [13] and in test [17] was inactive. Further, the activation in test [8] was -2.12% (inactive); in [9], 2.46% (inactive). The activity change % (negative = inhibition) in test [14] was -6.64% (inactive). For the same molecule, in [16], the max response was 3.36% (inactive).
For the molecule `COc1cc2c3cc1Oc1c(OC)c(OC)cc4c1C(Cc1cccc(c1)Oc1ccc(c(O)c1)CC3N(C)CC2)N(C)CC4` (centres undefined), in test [1], the Potency result is “inactive”.
With `ClCBr`, the Potency entry in test [2], in test [6], in test [10], in test [20] and in [15] was “inactive” in each case. For the same molecule, the outcome in [7], in test [11], in test [12], in [13] and in test [17] was inactive. The activation in [8] was -2.9% (inactive); in test [9], -4.32% (inactive). The figures for the max response in test [19] and in test [16] were 36.6% and 0.745% (inactive), respectively. In addition, the activity change % (negative = inhibition) in [14] is 5.81% (inactive).
For `Nc1ccc(Br)cc1`, the Potency entry in [1], in test [2], in test [3], in test [18], in test [4] and in test [5] was “inactive” throughout. Also, the Potency entry in [6], in test [10] and in [15] was “inactive” throughout. Moreover, the molecule was classed as inactive in [7], in test [13] and in [17]. Further, the activation is 0.791% (inactive) in test [8] and -2.07% (inactive) in test [9]. Also, the activity change % (negative = inhibition) in test [14] is -8.18% (inactive). The max response in [16] is -3.71% (inactive).
Take `O=NN(CCO)CCO`: the Potency entry in test [1], in test [2], in test [3], in [18], in [4] and in test [5] was “inactive” in each case. In addition, the Potency result in test [6], in test [10] and in [15] was “inactive” throughout. For the same molecule, the result in test [7], in test [11], in test [12], in [13] and in test [17] was inactive. Also, the activation in [8] is 3.77% (inactive). In [14], the activity change % (negative = inhibition) is -10.8% (inactive). In addition, the max response in [16] is 3.2% (inactive).
Regarding `C[C@@]12CCC(Cl)C[C@H]1CCC1C2CC[C@]2(C)C(=O)CCC12` (some centres undefined), the Potency entry in test [1] is “inactive”.
As to `CC(C)(C)OO`, the Potency result in test [1], in test [2], in [3], in [18], in test [4] and in [5] was “inactive” each time. For the same molecule, the Potency entry in test [20] and in [15] was “inactive” in each case. Moreover, the max response was 26.2% and -4.41% in test [19]; 1.05% (inactive) and -0.992% (inactive) in test [16]. For the same molecule, the molecule was classed as inactive in test [11], in test [12], in test [13] and in test [17]. Also, in test [14], the activity change % (negative = inhibition) was 4.81% (inactive) and -2.74% (inactive).
